Data on seven compounds can be found in ChEMBL document CHEMBL1961873, “Compounds: GSK PKIS; Assays: Nanosyn kinase panel” (2012).

Experiment [1] addresses T1, Aurora kinase A (Homo sapiens) (UniProt O14965).
T1 sequence (whole entry): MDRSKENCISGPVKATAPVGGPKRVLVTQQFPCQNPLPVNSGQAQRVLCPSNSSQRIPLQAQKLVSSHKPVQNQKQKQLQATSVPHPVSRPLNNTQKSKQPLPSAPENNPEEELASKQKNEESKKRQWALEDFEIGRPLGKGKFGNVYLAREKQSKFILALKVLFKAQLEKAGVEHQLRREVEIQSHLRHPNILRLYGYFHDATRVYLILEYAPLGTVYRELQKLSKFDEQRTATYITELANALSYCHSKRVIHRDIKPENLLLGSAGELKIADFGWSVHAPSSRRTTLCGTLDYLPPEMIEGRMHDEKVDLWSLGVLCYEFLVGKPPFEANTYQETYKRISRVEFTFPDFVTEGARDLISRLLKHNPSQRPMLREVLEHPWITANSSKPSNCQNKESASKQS
To be noted: at 1 µM.

In experiment [2] the target is Aurora kinase B (Homo sapiens) (UniProt Q96GD4). To be noted: at 0.1 µM.
The target is the same in experiment [3]. Particulars: at 1 µM.
Experiment [4] deals with T2, Aurora kinase C (Homo sapiens) (UniProt Q9UQB9).
T2 sequence (whole entry): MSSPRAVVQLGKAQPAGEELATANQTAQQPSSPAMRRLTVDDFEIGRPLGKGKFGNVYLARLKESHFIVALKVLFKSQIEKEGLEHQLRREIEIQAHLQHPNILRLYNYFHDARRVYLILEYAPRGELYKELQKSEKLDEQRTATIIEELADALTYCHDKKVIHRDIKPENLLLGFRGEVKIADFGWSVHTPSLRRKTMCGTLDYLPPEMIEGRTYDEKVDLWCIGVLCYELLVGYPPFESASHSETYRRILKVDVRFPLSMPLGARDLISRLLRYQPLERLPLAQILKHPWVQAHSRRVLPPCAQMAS
To be noted: at 0.1 µM.

The target in experiment [5] is T2, Aurora kinase C (Homo sapiens). To be noted: at 1 µM.
The target of experiment [6] is Serine/threonine-protein kinase 10 (Homo sapiens) (UniProt O94804). Particulars: at 0.1 µM.
For experiment [7] the target is unchanged. Particulars: at 1 µM.
Experiment [8] deals with T3, Mitogen-activated protein kinase kinase kinase kinase 2 (Homo sapiens) (UniProt Q12851).
T3 sequence (whole entry): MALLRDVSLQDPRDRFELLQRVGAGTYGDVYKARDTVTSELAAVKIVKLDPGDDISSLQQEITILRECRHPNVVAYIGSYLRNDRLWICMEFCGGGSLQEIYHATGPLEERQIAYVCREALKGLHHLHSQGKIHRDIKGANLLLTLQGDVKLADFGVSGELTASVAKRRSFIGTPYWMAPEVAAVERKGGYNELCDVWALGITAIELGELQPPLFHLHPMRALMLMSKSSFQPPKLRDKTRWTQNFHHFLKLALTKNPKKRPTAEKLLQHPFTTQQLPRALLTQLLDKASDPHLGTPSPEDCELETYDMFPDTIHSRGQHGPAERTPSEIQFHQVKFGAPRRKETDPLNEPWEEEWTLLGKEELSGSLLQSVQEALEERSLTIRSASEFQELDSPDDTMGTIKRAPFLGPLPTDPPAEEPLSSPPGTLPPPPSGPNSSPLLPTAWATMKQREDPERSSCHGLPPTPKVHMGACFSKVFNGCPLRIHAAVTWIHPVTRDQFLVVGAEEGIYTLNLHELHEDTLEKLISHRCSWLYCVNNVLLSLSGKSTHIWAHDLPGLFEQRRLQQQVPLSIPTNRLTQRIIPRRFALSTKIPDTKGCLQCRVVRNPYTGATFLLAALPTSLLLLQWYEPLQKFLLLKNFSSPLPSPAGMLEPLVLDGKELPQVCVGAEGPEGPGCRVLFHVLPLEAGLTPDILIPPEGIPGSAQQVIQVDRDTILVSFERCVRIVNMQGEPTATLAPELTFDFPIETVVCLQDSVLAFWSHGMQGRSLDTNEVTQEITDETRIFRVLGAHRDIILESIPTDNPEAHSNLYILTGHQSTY
Particulars: at 0.1 µM.

Experiment [9] deals with T3, Mitogen-activated protein kinase kinase kinase kinase 2 (Homo sapiens). To be noted: at 1 µM.
In experiment [10] the target is Mitogen-activated protein kinase kinase kinase kinase 4 (Homo sapiens) (UniProt O95819). To be noted: at 0.1 µM.
The target is the same in experiment [11]. Particulars: at 1 µM.
Experiment [12] has as its target Dual specificity mitogen-activated protein kinase kinase 1 (Homo sapiens) (UniProt Q02750). Particulars: at 0.1 µM.
Experiment [13] has the same target. Particulars: at 1 µM.
The target of experiment [14] is Misshapen-like kinase 1 (Homo sapiens) (UniProt Q8N4C8). Particulars: at 0.1 µM.
Experiment [15] shares this target. To be noted: at 1 µM.
The target in experiment [16] is T4, Serine/threonine-protein kinase 4 (Homo sapiens) (UniProt Q13043).
T4 sequence (whole entry): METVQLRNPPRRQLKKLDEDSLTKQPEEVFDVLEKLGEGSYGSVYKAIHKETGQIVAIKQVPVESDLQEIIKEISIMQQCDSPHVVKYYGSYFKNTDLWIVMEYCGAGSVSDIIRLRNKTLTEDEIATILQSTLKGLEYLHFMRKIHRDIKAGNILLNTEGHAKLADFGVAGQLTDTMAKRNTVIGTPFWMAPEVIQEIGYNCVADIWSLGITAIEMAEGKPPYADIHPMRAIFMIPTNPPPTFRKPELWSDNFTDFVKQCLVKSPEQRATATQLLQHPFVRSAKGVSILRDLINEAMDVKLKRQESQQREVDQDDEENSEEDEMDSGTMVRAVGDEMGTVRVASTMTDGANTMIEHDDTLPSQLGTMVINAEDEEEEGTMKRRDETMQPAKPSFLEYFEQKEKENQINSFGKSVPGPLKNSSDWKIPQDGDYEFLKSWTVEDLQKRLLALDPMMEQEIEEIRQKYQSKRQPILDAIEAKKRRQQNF
To be noted: at 0.1 µM.

In experiment [17] the target is T4, Serine/threonine-protein kinase 4 (Homo sapiens). To be noted: at 1 µM.
Experiment [18] addresses T5, Serine/threonine-protein kinase 3 (Homo sapiens) (UniProt Q13188).
T5 sequence (whole entry): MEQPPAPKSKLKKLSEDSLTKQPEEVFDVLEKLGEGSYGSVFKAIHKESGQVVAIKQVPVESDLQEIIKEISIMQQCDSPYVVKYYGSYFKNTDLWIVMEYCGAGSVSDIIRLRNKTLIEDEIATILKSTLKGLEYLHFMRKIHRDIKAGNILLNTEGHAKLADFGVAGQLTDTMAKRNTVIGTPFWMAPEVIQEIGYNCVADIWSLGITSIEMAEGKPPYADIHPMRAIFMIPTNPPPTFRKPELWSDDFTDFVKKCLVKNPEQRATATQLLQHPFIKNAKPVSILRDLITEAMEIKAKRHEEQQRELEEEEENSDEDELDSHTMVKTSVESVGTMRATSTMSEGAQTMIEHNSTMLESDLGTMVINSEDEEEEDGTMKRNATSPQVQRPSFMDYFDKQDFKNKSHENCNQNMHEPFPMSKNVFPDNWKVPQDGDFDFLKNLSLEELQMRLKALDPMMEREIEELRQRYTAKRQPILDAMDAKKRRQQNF
Particulars: at 0.1 µM.

Experiment [19] has as its target T5, Serine/threonine-protein kinase 3 (Homo sapiens). To be noted: at 1 µM.
Experiment [20] has as its target Serine/threonine-protein kinase 26 (Homo sapiens) (UniProt Q9P289). To be noted: at 0.1 µM.

Each structure is given as a SMILES string.

Sequence of Aurora kinase B (Homo sapiens) (Q96GD4 whole entry): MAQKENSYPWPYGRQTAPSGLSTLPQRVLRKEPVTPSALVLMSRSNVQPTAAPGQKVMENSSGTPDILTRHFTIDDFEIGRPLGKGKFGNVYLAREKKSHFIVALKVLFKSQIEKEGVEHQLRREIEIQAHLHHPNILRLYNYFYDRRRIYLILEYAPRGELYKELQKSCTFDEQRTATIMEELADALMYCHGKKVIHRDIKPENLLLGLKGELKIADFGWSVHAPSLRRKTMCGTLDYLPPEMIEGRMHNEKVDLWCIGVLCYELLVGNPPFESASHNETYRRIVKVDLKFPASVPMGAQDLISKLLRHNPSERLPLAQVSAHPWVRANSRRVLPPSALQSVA
Sequence of Serine/threonine-protein kinase 10 (Homo sapiens) (O94804 whole entry, looked up): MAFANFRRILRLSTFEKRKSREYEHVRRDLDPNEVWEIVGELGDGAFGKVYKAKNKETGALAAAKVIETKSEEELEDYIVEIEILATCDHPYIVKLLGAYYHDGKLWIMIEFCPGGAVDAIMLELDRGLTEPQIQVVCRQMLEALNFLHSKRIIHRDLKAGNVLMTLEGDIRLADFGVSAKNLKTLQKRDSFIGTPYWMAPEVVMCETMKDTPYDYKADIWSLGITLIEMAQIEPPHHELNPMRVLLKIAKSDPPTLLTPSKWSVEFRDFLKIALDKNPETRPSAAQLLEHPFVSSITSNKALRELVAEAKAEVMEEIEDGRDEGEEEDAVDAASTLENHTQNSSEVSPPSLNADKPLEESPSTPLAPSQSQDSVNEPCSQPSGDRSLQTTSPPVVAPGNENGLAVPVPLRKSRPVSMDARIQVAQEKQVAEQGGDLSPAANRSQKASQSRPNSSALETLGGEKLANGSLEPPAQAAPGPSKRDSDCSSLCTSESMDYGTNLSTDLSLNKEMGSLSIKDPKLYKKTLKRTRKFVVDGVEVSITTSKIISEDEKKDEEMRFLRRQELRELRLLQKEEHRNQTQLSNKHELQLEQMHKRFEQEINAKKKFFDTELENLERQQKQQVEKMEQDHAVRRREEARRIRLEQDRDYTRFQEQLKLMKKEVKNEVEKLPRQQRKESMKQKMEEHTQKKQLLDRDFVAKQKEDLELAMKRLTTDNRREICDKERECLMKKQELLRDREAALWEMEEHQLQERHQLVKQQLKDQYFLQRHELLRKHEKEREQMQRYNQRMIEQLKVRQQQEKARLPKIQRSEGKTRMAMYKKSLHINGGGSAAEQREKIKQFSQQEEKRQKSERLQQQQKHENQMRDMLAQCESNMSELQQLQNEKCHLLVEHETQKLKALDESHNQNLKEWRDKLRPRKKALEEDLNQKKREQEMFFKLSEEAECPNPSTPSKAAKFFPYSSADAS
Sequence of Serine/threonine-protein kinase 26 (Homo sapiens) (Q9P289 2-416 limits assumed): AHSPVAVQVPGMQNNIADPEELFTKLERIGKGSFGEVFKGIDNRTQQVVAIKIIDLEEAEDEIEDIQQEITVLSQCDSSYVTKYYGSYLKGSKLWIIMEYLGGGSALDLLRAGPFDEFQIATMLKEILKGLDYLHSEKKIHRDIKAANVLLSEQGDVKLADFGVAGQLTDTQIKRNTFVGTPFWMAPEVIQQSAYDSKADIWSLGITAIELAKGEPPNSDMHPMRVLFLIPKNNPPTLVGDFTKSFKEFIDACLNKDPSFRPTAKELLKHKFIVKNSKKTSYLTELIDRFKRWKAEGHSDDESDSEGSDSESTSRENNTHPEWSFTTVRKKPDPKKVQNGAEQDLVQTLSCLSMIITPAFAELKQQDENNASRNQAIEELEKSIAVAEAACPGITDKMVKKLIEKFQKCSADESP
Sequence of Misshapen-like kinase 1 (Homo sapiens) (Q8N4C8 whole entry, looked up): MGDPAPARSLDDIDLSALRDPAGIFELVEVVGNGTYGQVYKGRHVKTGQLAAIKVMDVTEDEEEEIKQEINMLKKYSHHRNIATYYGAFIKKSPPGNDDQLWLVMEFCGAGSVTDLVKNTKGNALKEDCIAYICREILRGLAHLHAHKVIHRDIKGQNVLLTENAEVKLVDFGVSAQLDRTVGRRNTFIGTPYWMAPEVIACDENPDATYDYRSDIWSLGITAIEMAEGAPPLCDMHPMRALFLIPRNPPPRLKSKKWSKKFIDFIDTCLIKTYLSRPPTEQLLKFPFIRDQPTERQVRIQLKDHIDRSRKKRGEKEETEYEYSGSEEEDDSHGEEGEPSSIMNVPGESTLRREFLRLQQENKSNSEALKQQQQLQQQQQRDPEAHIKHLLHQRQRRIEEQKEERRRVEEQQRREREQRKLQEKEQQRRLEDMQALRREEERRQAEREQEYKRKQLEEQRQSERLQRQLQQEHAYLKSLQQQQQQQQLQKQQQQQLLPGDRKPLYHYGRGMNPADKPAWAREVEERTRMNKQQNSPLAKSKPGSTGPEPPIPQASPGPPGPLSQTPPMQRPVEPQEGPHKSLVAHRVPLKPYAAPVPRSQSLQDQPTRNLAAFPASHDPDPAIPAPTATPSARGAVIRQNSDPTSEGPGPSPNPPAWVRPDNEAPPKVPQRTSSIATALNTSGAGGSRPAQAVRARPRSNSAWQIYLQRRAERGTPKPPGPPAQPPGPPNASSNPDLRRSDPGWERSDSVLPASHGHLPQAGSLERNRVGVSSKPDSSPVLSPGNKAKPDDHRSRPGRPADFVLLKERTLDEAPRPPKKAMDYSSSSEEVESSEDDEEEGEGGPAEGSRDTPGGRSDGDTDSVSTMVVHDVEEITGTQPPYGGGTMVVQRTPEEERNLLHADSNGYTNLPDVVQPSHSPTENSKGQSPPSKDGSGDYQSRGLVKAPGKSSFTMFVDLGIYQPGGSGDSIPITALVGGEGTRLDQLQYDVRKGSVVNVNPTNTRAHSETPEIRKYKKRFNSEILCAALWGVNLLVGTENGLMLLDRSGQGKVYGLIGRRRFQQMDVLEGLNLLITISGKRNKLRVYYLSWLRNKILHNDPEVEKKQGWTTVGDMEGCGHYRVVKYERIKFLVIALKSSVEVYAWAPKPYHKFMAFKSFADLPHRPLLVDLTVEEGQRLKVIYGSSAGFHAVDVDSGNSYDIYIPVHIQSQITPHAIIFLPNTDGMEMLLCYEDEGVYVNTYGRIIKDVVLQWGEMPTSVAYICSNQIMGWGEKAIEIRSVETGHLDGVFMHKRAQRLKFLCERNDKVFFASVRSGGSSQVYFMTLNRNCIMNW
Sequence of Mitogen-activated protein kinase kinase kinase kinase 4 (Homo sapiens) (O95819 2-1239 limits assumed): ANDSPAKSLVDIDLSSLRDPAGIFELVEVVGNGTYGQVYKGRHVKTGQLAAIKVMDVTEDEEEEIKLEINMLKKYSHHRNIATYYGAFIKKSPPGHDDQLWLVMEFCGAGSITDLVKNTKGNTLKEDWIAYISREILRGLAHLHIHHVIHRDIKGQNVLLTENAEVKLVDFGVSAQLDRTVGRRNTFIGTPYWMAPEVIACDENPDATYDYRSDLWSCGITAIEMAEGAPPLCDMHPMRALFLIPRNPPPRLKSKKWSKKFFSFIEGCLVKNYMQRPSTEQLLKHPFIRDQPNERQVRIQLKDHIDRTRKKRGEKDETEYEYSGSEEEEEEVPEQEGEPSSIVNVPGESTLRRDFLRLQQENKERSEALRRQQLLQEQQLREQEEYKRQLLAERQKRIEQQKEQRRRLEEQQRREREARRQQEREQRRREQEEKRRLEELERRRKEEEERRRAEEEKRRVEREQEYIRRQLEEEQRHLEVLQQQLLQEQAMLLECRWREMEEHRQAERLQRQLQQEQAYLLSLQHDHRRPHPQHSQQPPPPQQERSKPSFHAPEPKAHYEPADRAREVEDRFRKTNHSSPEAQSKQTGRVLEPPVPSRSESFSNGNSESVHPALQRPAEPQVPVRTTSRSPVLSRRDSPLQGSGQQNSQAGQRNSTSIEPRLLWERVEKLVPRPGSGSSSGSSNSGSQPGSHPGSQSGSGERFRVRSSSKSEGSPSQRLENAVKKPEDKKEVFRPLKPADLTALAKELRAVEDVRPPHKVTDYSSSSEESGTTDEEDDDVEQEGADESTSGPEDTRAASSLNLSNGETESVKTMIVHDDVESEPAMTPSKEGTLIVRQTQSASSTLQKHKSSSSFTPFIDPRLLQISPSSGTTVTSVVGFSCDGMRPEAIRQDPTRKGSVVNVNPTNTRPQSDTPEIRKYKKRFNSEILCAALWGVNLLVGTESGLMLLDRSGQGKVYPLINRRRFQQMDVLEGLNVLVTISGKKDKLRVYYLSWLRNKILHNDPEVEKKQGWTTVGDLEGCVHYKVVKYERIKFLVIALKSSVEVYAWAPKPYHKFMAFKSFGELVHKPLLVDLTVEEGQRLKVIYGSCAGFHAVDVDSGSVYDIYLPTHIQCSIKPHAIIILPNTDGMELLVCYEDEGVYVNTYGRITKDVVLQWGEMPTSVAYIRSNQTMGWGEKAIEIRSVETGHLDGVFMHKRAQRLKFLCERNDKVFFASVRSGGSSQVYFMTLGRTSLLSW
Sequence of Dual specificity mitogen-activated protein kinase kinase 1 (Homo sapiens) (Q02750 whole entry): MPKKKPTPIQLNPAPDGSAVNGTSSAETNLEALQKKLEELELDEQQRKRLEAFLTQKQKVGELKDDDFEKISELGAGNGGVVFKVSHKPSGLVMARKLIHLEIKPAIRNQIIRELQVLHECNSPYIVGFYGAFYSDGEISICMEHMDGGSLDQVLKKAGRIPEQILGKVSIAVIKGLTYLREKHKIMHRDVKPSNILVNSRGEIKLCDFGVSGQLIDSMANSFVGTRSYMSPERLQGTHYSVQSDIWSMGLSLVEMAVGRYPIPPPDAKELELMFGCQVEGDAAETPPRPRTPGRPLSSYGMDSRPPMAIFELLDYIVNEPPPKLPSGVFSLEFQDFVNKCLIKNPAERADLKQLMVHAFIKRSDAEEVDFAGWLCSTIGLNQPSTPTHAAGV

The term inhibition denotes the change of the read-out against control, counted positive when it falls. Consider `Cc1cc(-c2ccco2)cc(C)c1/C=C/c1cncc(-c2nn[nH]n2)c1`, for which the inhibition is 20% in [1]; 0% in experiment [2]; 3.63% in experiment [3]; -0.32% in experiment [4]; 7.33% in experiment [5]; 2.24% in experiment [6]. Further, the inhibition was 2.3% in experiment [7]; 1.39% in experiment [8]; 1.37% in [9]; 1.07% in experiment [10]; -0.27% in [11]; 3.02% in experiment [12]. In addition, the inhibition in experiment [13] is 3.14%; in experiment [14], 1.5%; in experiment [15] it was 0.04%; in experiment [16] it was 0.26%; in [17] it was 0.16%; in experiment [18], -0.6%. Besides, the figures for the inhibition in [19] and in [20] were 0.69% and 1.06%, respectively.

On to `CCn1c(-c2nonc2N)nc2c(C#CC(C)(C)O)ncc(OCC3CCNCC3)c21`, for which the inhibition in [1] was 3.09%; in experiment [2] it was -0.07%; in experiment [3], 0.45%; in experiment [4], -3.33%; in experiment [6], 3.91%; in experiment [7], 13.6%. Besides, the inhibition in experiment [8] worked out at 1.42%; in [9], 1.95%; in [10], 4.98%; in [11] it was 17.6%; in [12] it was 5.08%; in experiment [13], 4.1%. Also, the inhibition was 5.98% in experiment [14]; 13.3% in [15]; 8.62% in [16]; 16.3% in experiment [17]; 8.69% in experiment [18]; 14.7% in [19]. The inhibition in experiment [20] is 0.23%.

For the compound `NC(=O)c1sc(-n2cnc3cc(C(F)(F)F)ccc32)cc1OCc1ccccc1Br`, the inhibition in [1] is 2.05%; in experiment [2] it was -0.8%; in [3], 2.44%; in experiment [4], 1.36%; in experiment [5] it was 4.02%; in [6], 7.36%. Besides, the inhibition was found to be 34.7% in experiment [7]; 1.32% in [8]; 5.29% in [9]; 3.11% in [10]; 12.4% in experiment [11]; 2.56% in experiment [12]. For the same compound, the inhibition in experiment [13] was found to be 1.52%; in experiment [14], 4.93%; in experiment [15] it was 11.4%; in [16], 1.82%; in experiment [17], 2.83%; in experiment [18], 1.31%. In addition, the inhibition came to 2.28% in experiment [19] and 1.54% in experiment [20].

On to `COc1cc2c(cc1Nc1nc(Nc3ccsc3C(N)=O)c3cc[nH]c3n1)N(C(=O)CN(C)C)CCC2`, for which the inhibition in experiment [2] came out at 0.75%; in experiment [3] it was 2.92%; in experiment [4], 1.46%; in [5] it was 2.53%; in experiment [6], 11.4%; in experiment [7], 17.4%. The inhibition was 1.63% in experiment [8]; 11.8% in [9]; 9.31% in experiment [10]; 14.9% in experiment [11]; -3.96% in experiment [12]; -5.54% in experiment [13]. The inhibition in experiment [14] was found to be 13.3%; in experiment [15], 17%; in [16], 1.72%; in [17] it was 8.27%; in experiment [20], 1.14%.

Consider `CCn1c(-c2nonc2N)nc2c(C#CCN)ncc(OCCCN)c21`, for which the inhibition was 5.16% in [1]; 4.99% in experiment [2]; 6.36% in experiment [3]; 3.54% in experiment [4]; -8.09% in experiment [5]; 4.42% in [6]. The inhibition in [7] was 11.3%; in experiment [8] it was 3.61%; in [9] it was 4.55%; in experiment [10] it was 1.78%; in experiment [11] it was 6.77%; in experiment [12], -2.28%. The inhibition in experiment [13] was -2.9%; in [14] it was -0.45%; in [15] it was 11.5%; in experiment [16], 2%; in experiment [17], 5.35%; in [18] it was 2.31%. The inhibition in experiment [19] came out at 6.61%; in experiment [20], 1.82%.

For `CCn1c(-c2nonc2N)nc2c(C#CC(C)(C)O)nc(O[C@@H](CN)c3ccccc3)cc21`, the inhibition was 5.65% in experiment [1]; 0.38% in experiment [2]; 6.56% in [3]; -0.63% in [4]; 1.38% in experiment [5]; 1.16% in [6]. Moreover, the inhibition in experiment [7] is 19.8%; in experiment [8], 4.66%; in [9], 24.8%; in experiment [10], 2.87%; in experiment [11], 20.4%; in [12] it was -0.01%. Further, the inhibition in experiment [13] was found to be 6.28%; in experiment [14] it was 2.21%; in experiment [15], 11%; in experiment [16], 3.02%; in [17] it was 15.9%; in [18] it was 1.12%. Moreover, the inhibition in [20] stood at 1.22%.

As to `Nc1nonc1-c1nc2cnccc2n1C1CCCCC1`, the inhibition is 5.79% in [1]; 0.62% in experiment [2]; 7.52% in experiment [3]; -0.66% in experiment [4]; 5.22% in experiment [5]; 0.39% in experiment [6]. The inhibition worked out at 18.4% in experiment [7]; 3.87% in experiment [8]; 20.4% in experiment [9]; 6.25% in experiment [10]; 46.2% in experiment [11]; 0.13% in experiment [12]. Besides, the inhibition in experiment [13] is 7.67%; in [14], 2.02%; in [15] it was 31.4%; in experiment [16], 0.54%; in [17], 18.5%; in [18], -0.2%. Moreover, the inhibition is 13.8% in experiment [19] and 0.77% in experiment [20].
